Test results published in PubChem BioAssay AID1159580 (chemical genetic matrix, 2015).
Hit rate of the full screen: of about 5,500 compounds, about 2,000 (36%) were called active. Roughly 18% stayed inconclusive and do not appear here. Rule as the data show it: active = normalized growth mostly below about 0.91 (no sharp cut-off); inconclusive = no clear call, values can overlap the other calls; inactive = mostly above about 0.92. The list shows a part of the results.

Assay: chemical genetic growth profiling, strain panel (AID 1159580);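 also: tested at 20 µM; growth read once vehicle control cultures reached saturation at 30 °C; 1 = growth at the plate median or of vehicle wells; lower values mean less growth of the strain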
Details: growth OD

Measured: normalized growth

O=C1OC(c2ccc(O)cc2)(c2ccc(O)cc2)c2ccccc21
inactive: S. cerevisiae deletion strains, locus YJR043C, strain POL32, stronger effect = lower value 0.991 | S. cerevisiae deletion strains, locus YJR066W, strain TOR1, stronger effect = lower value 0.937 | S. cerevisiae deletion strains, locus YKL009W, strain mrt4, stronger effect = lower value 0.979 | S. cerevisiae deletion strains, locus YKL068W, stronger effect = lower value 0.991 | S. cerevisiae deletion strains, locus YKL085W, strain MDH1 (second series), stronger effect = lower value 0.975 | S. cerevisiae deletion strains, locus YKL085W, strain MDH1, stronger effect = lower value 0.975 | S. cerevisiae deletion strains, locus YKL160W, strain elf1, stronger effect = lower value 0.97 | S. cerevisiae deletion strains, locus YKL190W, strain CNB1, stronger effect = lower value 0.994 | S. cerevisiae deletion strains, locus YKR001C, strain vps1, stronger effect = lower value 0.993 | S. cerevisiae deletion strains, locus YKR091W, strain srl3, stronger effect = lower value 0.989 | S. cerevisiae deletion strains, locus YLL001W, strain dnm1, stronger effect = lower value 0.964 | S. cerevisiae deletion strains, locus YLL026W, stronger effect = lower value 0.973 | S. cerevisiae deletion strains, locus YLL041C, strain sdh2, stronger effect = lower value 0.979 | S. cerevisiae deletion strains, locus YLR027C, strain aat2, stronger effect = lower value 0.983 | S. cerevisiae deletion strains, locus YLR039C, strain RIC1, stronger effect = lower value 0.96 | S. cerevisiae deletion strains, locus YLR058C, strain SHM2, stronger effect = lower value 0.995 | S. cerevisiae deletion strains, locus YLR102C, strain apc9, stronger effect = lower value 0.978 | S. cerevisiae deletion strains, locus YLR113W, strain HOG1, stronger effect = lower value 0.974 | S. cerevisiae deletion strains, locus YLR221C, strain rsa3, stronger effect = lower value 1.01 | S. cerevisiae deletion strains, locus YLR258W, strain gsy2, stronger effect = lower value 0.973 | S. cerevisiae deletion strains, locus YLR262C, strain YPT6 (second series), stronger effect = lower value 0.995 | S. cerevisiae deletion strains, locus YLR262C, strain YPT6, stronger effect = lower value 0.946 | S. cerevisiae deletion strains, locus YLR268W, strain sec22, stronger effect = lower value 0.916 | S. cerevisiae deletion strains, locus YLR320W, strain mms22, stronger effect = lower value 1 | S. cerevisiae deletion strains, locus YLR330W, strain CHS5, stronger effect = lower value 0.982 | S. cerevisiae deletion strains, locus YLR342W, strain FKS1 (second series), stronger effect = lower value 0.998 | S. cerevisiae deletion strains, locus YLR342W, strain FKS1, stronger effect = lower value 0.994 | S. cerevisiae deletion strains, locus YLR357W, strain rsc2, stronger effect = lower value 0.949 | S. cerevisiae deletion strains, locus YLR370C, strain arc18, stronger effect = lower value 0.989 | S. cerevisiae deletion strains, locus YLR371W, strain rom2, stronger effect = lower value 0.948 | S. cerevisiae deletion strains, locus YLR384C, strain iki3, stronger effect = lower value 0.981 | S. cerevisiae deletion strains, locus YML016C, strain PPZ1, stronger effect = lower value 1 | S. cerevisiae deletion strains, locus YML032C, strain rad52, stronger effect = lower value 0.956 | S. cerevisiae deletion strains, locus YML120C, strain ndi1, stronger effect = lower value 0.977 | S. cerevisiae deletion strains, locus YML124C, strain tub3, stronger effect = lower value 0.978 | S. cerevisiae deletion strains, locus YMR058W, strain fet3, stronger effect = lower value 0.966 | S. cerevisiae deletion strains, locus YMR078C, strain ctf18, stronger effect = lower value 0.968 | S. cerevisiae deletion strains, locus YMR125W, strain sto1, stronger effect = lower value 0.962 | S. cerevisiae deletion strains, locus YMR129W, stronger effect = lower value 0.987 | S. cerevisiae deletion strains, locus YMR205C, strain PFK2, stronger effect = lower value 0.971 | S. cerevisiae deletion strains, locus YMR223W, strain ubp8, stronger effect = lower value 0.997 | S. cerevisiae deletion strains, locus YMR231W, strain pep5, stronger effect = lower value 0.992 | S. cerevisiae deletion strains, locus YMR307W, strain GAS1, stronger effect = lower value 0.909 | S. cerevisiae deletion strains, locus YNL067W, strain RPL9B, stronger effect = lower value 0.987 | S. cerevisiae deletion strains, locus YNL071W, strain lat1, stronger effect = lower value 0.95 | S. cerevisiae deletion strains, locus YNL153C, strain GIM3, stronger effect = lower value 1 | S. cerevisiae deletion strains, locus YNL183C, strain NPR1, stronger effect = lower value 0.956 | S. cerevisiae deletion strains, locus YNL209W, strain ssb2, stronger effect = lower value 0.99 | S. cerevisiae deletion strains, locus YNL233W, strain BNI4, stronger effect = lower value 0.981 | S. cerevisiae deletion strains, locus YNL250W, strain rad50, stronger effect = lower value 0.99 | S. cerevisiae deletion strains, locus YNL271C, strain bni1, stronger effect = lower value 0.988 | S. cerevisiae deletion strains, locus YNL298W, strain CLA4, stronger effect = lower value 0.99 | S. cerevisiae deletion strains, locus YNL307C, strain MCK1, stronger effect = lower value 0.937 | S. cerevisiae deletion strains, locus YNL322C, strain KRE1 (second series), stronger effect = lower value 0.991 | S. cerevisiae deletion strains, locus YNL322C, strain KRE1, stronger effect = lower value 0.994 | S. cerevisiae deletion strains, locus YNR049C, strain mso1, stronger effect = lower value 0.99 | S. cerevisiae deletion strains, locus YNR052C, strain pop2, stronger effect = lower value 0.969 | S. cerevisiae deletion strains, locus YOL006C, strain TOP1, stronger effect = lower value 0.952 | S. cerevisiae deletion strains, locus YOL012C, strain htz1 0.612 | S. cerevisiae deletion strains, locus YOL147C, strain pex11, stronger effect = lower value 0.981 | S. cerevisiae deletion strains, locus YOR001W, strain rrp6, stronger effect = lower value 0.973 | S. cerevisiae deletion strains, locus YOR061W, strain CKA2, stronger effect = lower value 1 | S. cerevisiae deletion strains, locus YOR069W, strain VPS5, stronger effect = lower value 0.988 | S. cerevisiae deletion strains, locus YOR070C, strain gyp1, stronger effect = lower value 0.991 | S. cerevisiae deletion strains, locus YOR080W, strain dia2, stronger effect = lower value 0.981 | S. cerevisiae deletion strains, locus YOR083W, strain WHI5, stronger effect = lower value 0.983 | S. cerevisiae deletion strains, locus YOR106W, strain vam3, stronger effect = lower value 0.944 | S. cerevisiae deletion strains, locus YOR136W, strain idh2, stronger effect = lower value 0.983 | S. cerevisiae deletion strains, locus YOR144C, strain elg1, stronger effect = lower value 0.987 | S. cerevisiae deletion strains, locus YOR184W, strain ser1, stronger effect = lower value 0.939 | S. cerevisiae deletion strains, locus YOR231W, strain MKK1, stronger effect = lower value 0.974 | S. cerevisiae deletion strains, locus YOR265W, strain rbl2, stronger effect = lower value 0.995 | S. cerevisiae deletion strains, locus YOR270C, strain vph1, stronger effect = lower value 0.89 | S. cerevisiae deletion strains, locus YOR290C, strain snf2, stronger effect = lower value 0.965 | S. cerevisiae deletion strains, locus YOR316C, strain cot1, stronger effect = lower value 0.968 | S. cerevisiae deletion strains, locus YPL051W, strain arl3, stronger effect = lower value 1 | S. cerevisiae deletion strains, locus YPL078C, strain atp4, stronger effect = lower value 0.952 | S. cerevisiae deletion strains, locus YPL106C, strain sse1, stronger effect = lower value 1.01 | S. cerevisiae deletion strains, locus YPL240C, strain hsp82, stronger effect = lower value 0.982 | S. cerevisiae deletion strains, locus YPL241C, strain CIN2, stronger effect = lower value 0.989 | S. cerevisiae deletion strains, locus YPL256C, strain CLN2, stronger effect = lower value 0.965 | S. cerevisiae deletion strains, locus YPR119W, strain clb2, stronger effect = lower value 0.98 | S. cerevisiae deletion strains, locus YPR141C, strain kar3, stronger effect = lower value 0.998 | S. cerevisiae deletion strains, locus YPR163C, strain tif3, stronger effect = lower value 0.965 | S. cerevisiae deletion strains, locus YPR167C, strain met16, stronger effect = lower value 0.972 | S. cerevisiae deletion strains, strain wtn01, stronger effect = lower value 0.954 | S. cerevisiae strains, strain wild type, stronger effect = lower value 0.998
active: S. cerevisiae deletion strains, locus YLR418C, strain cdc73, stronger effect = lower value 0.835
